# Source: the supplement of paper PMC10338343
# ± gives the standard deviation. Whole data set: some 8,200 sequences, median “pre-steady-state target cleavage rate” near 0.024, cut for the highest 2% near 1.3. The entries come from a sample that favours the highest values as a whole.
# Test system: MIWI (PIWIL1) piRISC loaded with L1MC piRNA (30 nt)
# Assay: pre-steady-state target cleavage rate (min^-1); MIWI and MILI are mouse PIWI proteins and EfPiwi is from a freshwater sponge; tags in brackets are library labels; higher = faster piRNA-guided slicing of the target
# Settings: guide: L1MC piRNA 5'p-UAACUAAAUACUAUGCAAGCUGUAGGUCCU
# Procedure, shortened: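 Cleave-'n-Seq measured uncleaved targets by sequencing after a transcribed, DNA-blocked target RNA library […] was mixed with 1 nM active affinity-purified piRISC holding one synthetic guide, with or without 500 nM GTSF1 partner protein, at 33 °C in HEPES–potassium acetate buffer for 0–8 or 0–960 min. Counts were normalised to depth and to weakly complementary targets, three trials were pooled, and k3 was capped at 0.0001 min^-1. A burst-and-steady-state fit gave the pre-steady-state cleavage rate.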
# [1] = auxiliary factor: 500 nM mouse GTSF1
# [2] = auxiliary factor: none (no GTSF1)
# 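Note: 1 nM active piRISC with 0.1 nM target library at 33 °C single turnover.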
Sequence,pre-steady-state target cleavage rate [1],pre-steady-state target cleavage rate [2]
UCCUGGAACAUGCUUGCAUAGUAUUUAGUUA,0.696 ± 0.028,0.0566 ± 0.011
UCGACGUACAGCUUGCAAAGUAUUUAGUUA,1.26 ± 0.043,0.0364 ± 0.0077
UCCUGGAUGUGCUUGCAUAGUAUUUAGAUA,0.118 ± 0.023,0.0188 ± 0.0067
UCCUGGUUACAGCUUGCAUAGUAUUUAGUUA,1.01 ± 0.048,0.0561 ± 0.011
UGGACCUACAGCAUGCAUAGUAUUUAGUUA,1.38 ± 0.078,0.0549 ± 0.011
UCCACCUACAGCUUGCAUAGUAUUUAGUUA [g2:g27:cont:t1A],0.987 ± 0.051,0.0744 ± 0.015
UGGACCUACAGGUUGCAUAGUAAUUAGUUA,0.731 ± 0.055,0.0177 ± 0.0042
UCCACCUACAGCUUGCAUACUAUAUAGUUA,0.178 ± 0.022,0.0112 ± 0.003
AGGACGUACAGCUUGCAAAGUAUUUAGUUA,1.11 ± 0.057,0.0396 ± 0.0083
UCCACCUACAGACUUGCAUAGUAUUUAGUUA,0.606 ± 0.06,0.0272 ± 0.0043
UGGACCGUACAGCUUGCAUAGUAUUUAGUUA,1.24 ± 0.06,0.064 ± 0.0096
UCCUGGAUGUCGUUGCAUAGUAUUUAGGUUA,0.00749 ± 0.0034,
UCCACCUAGCAGCUUGCAUAGUAUUUAGUUA,0.833 ± 0.057,0.0454 ± 0.0087
UCCUGCUACAGCCUGCAUAGUAUUUAGUUA,0.976 ± 0.05,0.0598 ± 0.011
CGGACCUACAGCUUGCAUAGUAUUUAGUUA,0.743 ± 0.028,0.06 ± 0.0088
AGGACAUACAGCUUGCAUAGUAUUUAGUUA,1.32 ± 0.055,0.0818 ± 0.012
UCGACCAACAGCAUGCAUAGUAUUUAGUUA,1.33 ± 0.037,0.033 ± 0.0067
AGGGACCUACAGCUUGCAUAGUAUUUAGUUA,1.31 ± 0.086,0.102 ± 0.021
UGGACCUAGUGCUUGCAUAGUAUUUAGUUA,0.979 ± 0.061,0.0419 ± 0.0095
UCCUGGAACAGCUUGCAUAGUUAUUAGUUA,0.113 ± 0.015,0.015 ± 0.0044

Sequence,pre-steady-state target cleavage rate [1],pre-steady-state target cleavage rate [2]
UCGACCUAGAGCUUGCAUAGUAUUUAGAAA,0.441 ± 0.048,0.00689 ± 0.0021
UCGACCAACAGCUUGCAUAGUAUUUAGUUA,1.62 ± 0.054,0.0825 ± 0.014
UCCUGCUACAGCUUGCAUAGUCUUUAGUUA,0.279 ± 0.034,0.0195 ± 0.0047
UCCUGGAUGUCCUUUCAUAGUAUUUAGUUA,0.0134 ± 0.004,
UCCUGCUUCAGCUUGCAUAGUAAUUAGUUA,0.823 ± 0.043,0.0173 ± 0.0042
AGGAGCUACACCUUGCAUAGUAUUUAGUUA,1.36 ± 0.044,0.0609 ± 0.012
UGCUGCUACAGCUUGCAUAGUAUUUAGUAA,0.875 ± 0.084,0.0204 ± 0.0041
UCGUCCUACAGCAUGCAUAGUAUUUAGUUA,1.26 ± 0.047,0.0282 ± 0.0049
AGGACCUAGUGCUUGCAUAGUAUUUAGUAA,0.457 ± 0.051,0.0314 ± 0.0063
UCCUGGAUGUCGUUGCAUAGUAUUUAGUUUA,0.022 ± 0.0057,0.00499 ± 0.003
UCCUGGAUCAGCUUGCAUAGUAUUUAGUA,0.838 ± 0.043,0.0119 ± 0.0038
UCCUGGAACAGCUUGCAAUGUAUUUAGUAA,0.146 ± 0.018,0.00598 ± 0.003
AGGACCUACAGCUUGCGUAGUAUUUAGUUA,1.24 ± 0.077,0.075 ± 0.013
UCCUGGAUGUCCUUGCAUAGUAUUUAGCUUA,0.0471 ± 0.0091,0.00476 ± 0.0022
UGGACCUACAGCGUGCAUAGUAUUUAGUUA,1.43 ± 0.065,0.0647 ± 0.013
AGGACCUACAGCAUGCUUAGUAUUUAGUUA,0.977 ± 0.058,0.0155 ± 0.0029
UCCACCUCCAGCUUGCAUAGUAUUUAGUUA,0.89 ± 0.033,0.0442 ± 0.0078
UCCUGCUACAGCUUGCAUAGUAUUUAGUCUA,0.156 ± 0.025,0.00747 ± 0.0028
UCGACCUACUGCUUGCAAAGUAUUUAGUUA,1.33 ± 0.037,0.051 ± 0.01
UCCUGGAUCAGCAUGCAUAGUAUUUACAAA,0.156 ± 0.034,

Sequence,pre-steady-state target cleavage rate [1],pre-steady-state target cleavage rate [2]
UCGUCCUACAGCUUGCAUAGUAUUUAGUAA,0.82 ± 0.037,0.0372 ± 0.0076
UCCUGGAUGAGCAAGCAUAGUAUUUAGUAA,0.0379 ± 0.01,
UCGACCUACAGCAUGCAUAGUAUUUAGAUA,0.538 ± 0.041,0.0119 ± 0.004
UGGAGCUACACCUUGCAUAGUAUUUAGUUA,1.12 ± 0.051,0.0597 ± 0.0097
UCCUGCAUGAGCUUGCAUAGUAUUUAGUUA,0.92 ± 0.051,0.0506 ± 0.01
UCCUCCUACAGCUUGCAUGGUAUUUAGUUA,1.66 ± 0.078,0.0582 ± 0.011
AGGACCUACAGCUAGGAUAGUAUUUAGUUA,1.09 ± 0.06,0.0102 ± 0.0018
AGGGCCUACAGCUUGCAUAGUAUUUAGUUA,1.39 ± 0.061,0.106 ± 0.023
UCGACCUACAGCGUUGCAUAGUAUUUAGUUA,1.21 ± 0.073,0.0561 ± 0.01
AGGUCCUACAGCUUGCAUAGUAUUUACAAA,0.428 ± 0.076,0.00841 ± 0.003
UCCUGCAACAGCUUGCAUAGAAUUUAGUUA,0.492 ± 0.048,0.0261 ± 0.0079
UCCUGGAUCUGCUUGCAUUGUAUUUAGUUA,0.228 ± 0.037,0.0147 ± 0.0049
UCCUGGUACAGCUUGCAUAGUAGUUAGUUA,0.433 ± 0.051,0.0224 ± 0.0045
UCCACCUACACGUUGCAUAGUAUUUUCAAA,0.22 ± 0.036,
UCCUGGUACAGCUUGCAUAGUAUUUUGAUA,0.166 ± 0.031,0.00994 ± 0.0034
UGGACCUACAGCUUGCAUAGAAUUUACAAA,0.29 ± 0.062,
UGCUCCUACAGCUUGCAUAGUAUUUAGUUA,1.33 ± 0.047,0.0726 ± 0.012
UCGACCUACAGCUUGCAUAGUAAUUAGUUA,1.08 ± 0.049,0.0469 ± 0.012
UGCACCUACAGCUUGCAUAGUAUUUUGUUA,0.852 ± 0.083,0.0692 ± 0.015
UCCUCCUACAGCUUGCAAAGUAUUUACAAA,0.267 ± 0.036,0.00344 ± 0.0031
